± gives the standard deviation of the averaged measurements.
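Note: End-point A600 read in BHI broth at 37 °C with 2% DMSO, inhibition computed as (1 − OD with compound plus ceftriaxone ÷ OD with ceftriaxone only) × 100.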

This assay relates to Listeria monocytogenes 10403S. Kind of assay: growth inhibition relative to ceftriaxone-alone control; higher = stronger potentiation of ceftriaxone growth inhibition. As to conditions: 10 µM; ceftriaxone 1 ug/ml; 12 h.
For `C=CC(=O)Nc1ccc2ncnc(Nc3ccc(OCc4cccc(F)c4)c(Cl)c3)c2c1`, the growth inhibition came to 17.47 ± 0.16%.

For the compound `Cc1ccc(O)cc1Nc1ccnc2ccc(S(C)(=O)=O)cc12`, the growth inhibition was -11.4 ± 13%.

For the compound `CCN1CCC(C(=O)Nc2n[nH]c3nnc(-c4cccc(F)c4F)cc23)CC1`, the growth inhibition turned out to be 0.339 ± 3.9%.

With `Fc1cccc(COc2ccc(Nc3ncnc4cc(-c5ccc[nH]5)sc34)cc2Cl)c1`, the growth inhibition was 7.47 ± 4%.

Regarding `COc1cc(Nc2ncc(F)c(Nc3ccc4c(n3)N(COP(=O)(O)O)C(=O)C(C)(C)O4)n2)cc(OC)c1OC`, the growth inhibition came out at 10.1 ± 12%.

In the case of `CS(=O)(=O)CCNCc1ccc(-c2ccc3ncnc(Nc4ccc(OCc5ccccc5)c(Cl)c4)c3c2)o1`, the growth inhibition was -9.81 ± 12%.

Regarding `CCN1CCC(CC(=O)Nc2n[nH]c3nc(-c4cccs4)c(Br)cc23)CC1`, the growth inhibition worked out at 7.98 ± 1.7%.

As for `CNC(=O)c1cc(COc2nnc(Nc3ccc(Cl)cc3)c3ccoc23)ccn1` [Telatinib (BAY 57-9352)], the growth inhibition amounted to 22.8 ± 32%.

Regarding `C=CC(=O)Nc1cccc(Oc2nc(Nc3ccc(N4CCN(C)CC4)cc3)ncc2Cl)c1`, the growth inhibition is 13.3 ± 3.3%.

In the case of `COc1cc2ncn(-c3cc(O[C@H](C)c4ccccc4Cl)c(C(N)=O)s3)c2cc1OC`, the growth inhibition is -3.78 ± 5.6%.

In the case of `COc1cc2c(Oc3ccc(NC(=O)C4(C(=O)Nc5ccc(F)cc5)CC4)cc3F)ccnc2cc1OCCCN1CCOCC1`, the growth inhibition came out at 80.2 ± 4.3%.

Turning to `Cc1cc(O)cc(C)c1/C=C/c1cncc(C(=O)OC(C)(C)C)c1`, the growth inhibition is -0.285 ± 0.11%.

With `CC(C)(CO)CNC(=O)c1ccc2c(c1)/C(=N/Nc1ccc(S(N)(=O)=O)cc1)C(=O)N2`, the growth inhibition was -13.4 ± 16%.

For the compound `c1ccc(-c2nc3n(c2-c2ccc4c(c2)OCO4)CCC3)nc1`, the growth inhibition was -10.3 ± 17%.

In the case of `Nc1ncc(-c2cccc(S(N)(=O)=O)c2)c2scc(-c3ccc(F)c(Cl)c3)c12`, the growth inhibition is -7.14 ± 12%.

With `COc1cc2ncn(-c3cc(OCc4cccs4)c(C(N)=O)s3)c2cc1OC`, the growth inhibition is -10.4 ± 16%.

With `N#Cc1c(NC(=O)c2ccc(F)cc2)sc2c1CCCC2`, the growth inhibition stood at 1.2 ± 5.5%.

For `COc1ccc(-c2cc3c(N)ncnc3o2)cc1`, the growth inhibition is -3.61 ± 1.9%.

As for `CNC(=O)c1cccc(-c2ccc3c(N4CCOC[C@@H]4C)nc(N4CCOC[C@@H]4C)nc3n2)c1`, the growth inhibition amounted to 1.51 ± 0.18%.

For `Oc1cccc(-c2nc(N3CCOCC3)c3oc4ncccc4c3n2)c1`, the growth inhibition came out at 22.4 ± 24%.

On to `CNC(=O)c1ccccc1Sc1ccc2c(/C=C/c3ccccn3)n[nH]c2c1` [Axitinib], for which the growth inhibition is -11.8 ± 14%.

`CCc1ccc(Oc2nccc(-c3c(-c4ccc(F)cc4)ncn3C3CCNCC3)n2)cc1`: the growth inhibition was 1.75 ± 23%.

`COc1cc(Nc2nccc(-c3cnn4ncccc34)n2)cc(OC)c1`: the growth inhibition is -13.8 ± 16%.
